Data: PubChem BioAssay (NCI)
The panel holds about 83,000 compounds, 20% with a hit somewhere; the sample as a whole holds those more often.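 The test compound was applied at a single concentration to cells in 96-well plates for 48 hours, and percent growth was recorded.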 The source made the active and inactive calls. The calls were made as follows: active = growth percent below 10; inactive = the rest.

Legend:
Assay in all cases: NCI-60 one-dose screen, 48 h (100 = growth as untreated, 0 = no growth, -100 = all killed)
Settings in all cases: 10 µM
HCT-15 colon = tested on: HCT-15 colon
HT29 colon = tested on: HT29 colon
SNB-75 CNS = tested on: SNB-75 CNS
SNB-19 CNS = tested on: SNB-19 CNS
U251 CNS = tested on: U251 CNS
PC-3 prostate = tested on: PC-3 prostate
SK-MEL-5 melanoma = tested on: SK-MEL-5 melanoma
UACC-62 melanoma = tested on: UACC-62 melanoma
LOX IMVI melanoma = tested on: LOX IMVI melanoma
SK-MEL-28 melanoma = tested on: SK-MEL-28 melanoma
EKVX NSCLC = tested on: EKVX NSCLC
SN12C renal = tested on: SN12C renal
UO-31 renal = tested on: UO-31 renal
TK-10 renal = tested on: TK-10 renal
ACHN renal = tested on: ACHN renal
CAKI-1 renal = tested on: CAKI-1 renal
A498 renal = tested on: A498 renal
CCRF-CEM leukemia = tested on: CCRF-CEM leukemia
MOLT-4 leukemia = tested on: MOLT-4 leukemia
SK-MEL-2 melanoma = tested on: SK-MEL-2 melanoma

Measured: growth

C[N+]1(CCCCC[N+]2(C)CCCC2)CCCC1
inactive: HCT-15 colon 103% | HT29 colon 102% | SNB-75 CNS 110% | SNB-19 CNS 96.8% | U251 CNS 108% | PC-3 prostate 86.3% | SK-MEL-5 melanoma 103% | UACC-62 melanoma 102% | LOX IMVI melanoma 105% | SK-MEL-28 melanoma 105% | EKVX NSCLC 80% | SN12C renal 62.4% | UO-31 renal 78.5% | TK-10 renal 108% | ACHN renal 97.2% | CAKI-1 renal 78.6% | A498 renal 108% | CCRF-CEM leukemia 67.5% | MOLT-4 leukemia 91%

C[C@H]1[C@H](OC(=O)CCC(=O)O)O[C@@H]2O[C@]3(C)CC[C@H]4[C@H](C)CC[C@@H]1[C@@]24OO3
active: LOX IMVI melanoma -49.5% | UO-31 renal 9.64%
inactive: HCT-15 colon 16.7% | HT29 colon 23.8% | SNB-75 CNS 61.8% | SNB-19 CNS 57.9% | U251 CNS 36.5% | PC-3 prostate 25% | SK-MEL-5 melanoma 28% | UACC-62 melanoma 36.4% | SK-MEL-28 melanoma 70.5% | EKVX NSCLC 29.2% | SN12C renal 33.3% | TK-10 renal 46.8% | ACHN renal 27% | CAKI-1 renal 16.7% | A498 renal 80.6% | CCRF-CEM leukemia 39.7% | MOLT-4 leukemia 14.8%

O=C(CCCCCCC(=O)Nc1ccccc1)NO
inactive: HCT-15 colon 33.9% | SNB-75 CNS 18% | SNB-19 CNS 25% | PC-3 prostate 10.4% | EKVX NSCLC 28.8% | SN12C renal 11.7%
active: HT29 colon 7.15% | U251 CNS -20.1% | SK-MEL-5 melanoma -54.4% | UACC-62 melanoma -42.8% | LOX IMVI melanoma -3.4% | SK-MEL-28 melanoma 5.94% | UO-31 renal -2.53% | TK-10 renal 6.84% | ACHN renal 4.68% | CAKI-1 renal -28.3% | A498 renal -44.9% | MOLT-4 leukemia -5.35%

CCN(CC)CCNc1ccc(C)c2sc3cc(Cl)ccc3c(=O)c12
inactive: HCT-15 colon 26.6% | SNB-75 CNS 59.8% | SNB-19 CNS 47% | U251 CNS 16.5% | PC-3 prostate 34.9% | SK-MEL-5 melanoma 14.1% | EKVX NSCLC 71.3% | SN12C renal 35.6% | UO-31 renal 26.9% | TK-10 renal 50.6% | ACHN renal 28.1% | A498 renal 53.5% | CCRF-CEM leukemia 11.6%
active: HT29 colon -25% | UACC-62 melanoma -67% | LOX IMVI melanoma -84.5% | SK-MEL-28 melanoma -59.3% | MOLT-4 leukemia 1.35%

Cc1ccc(NCCN(C)CC(C)O)c2c(=O)c3ccc(Cl)cc3sc12 (stereo not given)
active: HT29 colon -27% | U251 CNS 8.57% | UACC-62 melanoma -68.7% | LOX IMVI melanoma -82.9% | SK-MEL-28 melanoma -53.5%
inactive: HCT-15 colon 21.2% | SNB-75 CNS 76.3% | SNB-19 CNS 55% | PC-3 prostate 48.2% | SK-MEL-5 melanoma 46.9% | EKVX NSCLC 78.5% | SN12C renal 49.8% | UO-31 renal 51.5% | TK-10 renal 79.1% | ACHN renal 44.6% | A498 renal 73.8% | CCRF-CEM leukemia 20.4% | MOLT-4 leukemia 16.2%

N#CC1=C(N)Oc2cc(N)ccc2C1c1cccnc1 (stereo not given)
inactive: HCT-15 colon 95.6% | HT29 colon 93.8% | SNB-75 CNS 79.3% | SNB-19 CNS 103% | U251 CNS 102% | PC-3 prostate 88.7% | SK-MEL-5 melanoma 99.3% | UACC-62 melanoma 101% | LOX IMVI melanoma 95.1% | SK-MEL-28 melanoma 102% | EKVX NSCLC 96.5% | SN12C renal 98.5% | UO-31 renal 84.8% | TK-10 renal 119% | ACHN renal 96.7% | A498 renal 93.5% | MOLT-4 leukemia 89.6%

O=C(CCC(C(=O)c1ccccc1)c1ccccc1)c1ccccc1 (stereo not given)
inactive: HCT-15 colon 45.8% | HT29 colon 34.1% | SNB-75 CNS 79.9% | SNB-19 CNS 89.8% | U251 CNS 90.4% | PC-3 prostate 55.5% | SK-MEL-5 melanoma 82.5% | UACC-62 melanoma 63% | LOX IMVI melanoma 91.9% | SK-MEL-28 melanoma 80.5% | EKVX NSCLC 76.2% | SN12C renal 79.7% | UO-31 renal 72.1% | TK-10 renal 102% | ACHN renal 72.2% | CAKI-1 renal 52% | A498 renal 80.6% | CCRF-CEM leukemia 38.2% | MOLT-4 leukemia 46.2%

Cc1c(Cl)cccc1NC(=O)CN1CCOCC1
inactive: HCT-15 colon 99% | HT29 colon 84.2% | SNB-75 CNS 88.9% | SNB-19 CNS 117% | U251 CNS 106% | PC-3 prostate 102% | SK-MEL-5 melanoma 101% | UACC-62 melanoma 103% | LOX IMVI melanoma 97.4% | SK-MEL-2 melanoma 93.5% | EKVX NSCLC 102% | SN12C renal 99.9% | UO-31 renal 83.8% | TK-10 renal 84.4% | ACHN renal 109% | A498 renal 101% | MOLT-4 leukemia 82.3%

Cc1c(Cl)cccc1NC(=O)CCCl
inactive: HCT-15 colon 110% | HT29 colon 95.4% | SNB-75 CNS 98.1% | SNB-19 CNS 96.7% | U251 CNS 91% | PC-3 prostate 94.3% | SK-MEL-5 melanoma 104% | UACC-62 melanoma 93.2% | LOX IMVI melanoma 101% | SK-MEL-2 melanoma 103% | EKVX NSCLC 106% | UO-31 renal 86.6% | TK-10 renal 89.3% | ACHN renal 108% | A498 renal 108% | CCRF-CEM leukemia 84.7% | MOLT-4 leukemia 85.3%

Brc1ccc2c(c1)-c1ccccc1C1=NCCN12
inactive: SNB-19 CNS 16.2%
active: HCT-15 colon 1.51% | HT29 colon -14.9% | SNB-75 CNS 8.5% | U251 CNS -10.7% | PC-3 prostate 2.13% | SK-MEL-5 melanoma -77.2% | LOX IMVI melanoma -69.4% | SK-MEL-28 melanoma 0.722% | SK-MEL-2 melanoma -39.7% | EKVX NSCLC -2.72% | SN12C renal -7.57% | UO-31 renal -16.6% | TK-10 renal -12.5% | ACHN renal -22.2% | CAKI-1 renal -5.84% | A498 renal -75.7% | CCRF-CEM leukemia -12% | MOLT-4 leukemia -7.7%

O=C(O)c1ccc(-n2cc(CNc3ccc(Oc4ccccc4)cc3)c(-c3ccccc3)n2)cc1
inactive: HCT-15 colon 72.9% | HT29 colon 102% | SNB-75 CNS 81.6% | SNB-19 CNS 87.7% | U251 CNS 83.3% | PC-3 prostate 96% | SK-MEL-5 melanoma 96.8% | UACC-62 melanoma 83.4% | LOX IMVI melanoma 90.4% | SK-MEL-2 melanoma 88.5% | EKVX NSCLC 85.1% | SN12C renal 93.4% | UO-31 renal 76.6% | TK-10 renal 90.1% | ACHN renal 87.4% | CAKI-1 renal 86.4% | A498 renal 83.2%
active: MOLT-4 leukemia -4.16%

COc1ccc(-c2n[nH]nc2-c2cc(OC)c3c(c2OC)OCO3)cc1
active: HT29 colon 4.41% | SNB-75 CNS 4.8% | SK-MEL-5 melanoma 6.78%
inactive: HCT-15 colon 35.5% | SNB-19 CNS 51.8% | U251 CNS 13.8% | PC-3 prostate 26.3% | UACC-62 melanoma 40.6% | LOX IMVI melanoma 37% | SK-MEL-28 melanoma 63% | EKVX NSCLC 48.3% | SN12C renal 33.5% | ACHN renal 54.9% | CAKI-1 renal 27.2% | A498 renal 14.9% | CCRF-CEM leukemia 17.8% | MOLT-4 leukemia 24.2%

OC[C@H]1OC([S-])[C@H](O)[C@@H](O)[C@@H]1O.[Au+] (stereo not given in full)
inactive: HCT-15 colon 87.8% | HT29 colon 83.8% | SNB-75 CNS 98.8% | SNB-19 CNS 101% | U251 CNS 61.7% | PC-3 prostate 77.8% | SK-MEL-5 melanoma 68.5% | UACC-62 melanoma 63.3% | LOX IMVI melanoma 50.3% | EKVX NSCLC 106% | SN12C renal 98.5% | UO-31 renal 99.4% | TK-10 renal 124% | ACHN renal 105% | CAKI-1 renal 108% | A498 renal 174% | CCRF-CEM leukemia 61.5% | MOLT-4 leukemia 75.9%

C=CCn1c(SCC(=O)Nc2ccc(C(=O)/C=C/c3ccc(Cl)cc3)cc2)nnc1-c1cc(-c2ccccc2)nc2ccccc12
active: HCT-15 colon 8.31% | LOX IMVI melanoma -82.4%
inactive: HT29 colon 40.9% | SNB-75 CNS 59.8% | SNB-19 CNS 66.9% | U251 CNS 48.1% | PC-3 prostate 70.4% | SK-MEL-5 melanoma 87.1% | UACC-62 melanoma 59.9% | SK-MEL-28 melanoma 99.7% | EKVX NSCLC 79.1% | SN12C renal 70.8% | TK-10 renal 94.8% | ACHN renal 82.3% | CAKI-1 renal 61.7% | A498 renal 81.4% | MOLT-4 leukemia 12.8%

Cc1noc(C)c1CSc1ccccc1C(=O)N1CCN(c2cccc(C(F)(F)F)c2)CC1
inactive: HCT-15 colon 72.4% | HT29 colon 69.4% | SNB-75 CNS 76.2% | SNB-19 CNS 81.5% | U251 CNS 88.2% | PC-3 prostate 55.3% | SK-MEL-5 melanoma 43.5% | UACC-62 melanoma 52.2% | LOX IMVI melanoma 74.9% | SK-MEL-2 melanoma 85.1% | EKVX NSCLC 66.7% | SN12C renal 80.2% | UO-31 renal 67.5% | TK-10 renal 91.3% | ACHN renal 84.9% | CAKI-1 renal 68.8% | A498 renal 77.5% | MOLT-4 leukemia 67.6%

COc1ccc(C(=O)COc2cccc(/C=C3\Cc4ccccc4C3=O)c2)cc1
inactive: HCT-15 colon 85.6% | HT29 colon 82.1% | SNB-75 CNS 46.8% | SNB-19 CNS 90.8% | U251 CNS 82.6% | PC-3 prostate 82% | SK-MEL-5 melanoma 67.3% | UACC-62 melanoma 61.3% | LOX IMVI melanoma 90.3% | SK-MEL-2 melanoma 51.8% | EKVX NSCLC 87.8% | SN12C renal 92.7% | UO-31 renal 12.1% | TK-10 renal 111% | ACHN renal 95.8% | CAKI-1 renal 76.4% | A498 renal 94.7% | CCRF-CEM leukemia 80.8% | MOLT-4 leukemia 85.8%

IC(I)I
inactive: HCT-15 colon 101% | HT29 colon 115% | SNB-75 CNS 90.8% | SNB-19 CNS 106% | U251 CNS 102% | PC-3 prostate 109% | SK-MEL-5 melanoma 104% | UACC-62 melanoma 88.9% | SK-MEL-28 melanoma 109% | SK-MEL-2 melanoma 108% | EKVX NSCLC 102% | SN12C renal 95.1% | UO-31 renal 97.2% | TK-10 renal 107% | ACHN renal 110% | CAKI-1 renal 103% | MOLT-4 leukemia 102%
